Measured values as given in PubChem BioAssay.
For some assays here: Entries with a potency or affinity are not part of this list. Calls of active or inactive are those of the source.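 The calls were made as follows, unless noted: active = compound raising the membrane signal above positive-control mean plus 3 SD in both repeats, and a primary screen hit; inactive = the rest.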

Legend:
[1] = system: TRPC4 beta (transient receptor potential cation channel C4), mouse; assay: activators of mouse TRPC4 channel, confirmation, cell-based, Fluo4 calcium, HEK293 TRPC4beta/mu-opioid, duplicates, 10 µM (AID 2426;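 active = fluorescence ratio normalized to control raised more than 50% in primary screen plus both repeat runs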); details: Fluo4 calcium fluorescence, at 10 µM; hits give high values
[2] = system: transient receptor potential cation channel C4 beta (TRPC4), mouse; assay: activators of mouse TRPC4 channel, confirmation, cell-based, second round, Fluo4, HEK293 TRPC4beta/mu-opioid, 1 µM (AID 2461;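 active = primary screen active and over 50% activation in each of two duplicate runs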); details: Fluo4 calcium fluorescence, at 1 µM; hits give high values
[3] = system: TRPC4 (transient receptor potential cation channel C4 beta), mouse; assay: positive allosteric modulators of mouse TRPC4, confirmation, cell-based, second round, Fluo-4, HEK293 TRPC4beta/mu-opioid, 1 µM (AID 2554;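 active = primary screen hit whose fluorescence ratio, in both repeats, exceeds the weak agonist control mean by 3 SD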); details: DAMGO EC20, Fluo-4 calcium flux, at 1 µM; hits give high values
[4] = system: TRPC4 beta (transient receptor potential cation channel C4), mouse; assay: positive allosteric modulators of mouse TRPC4, confirmation, cell-based, Fluo-4, HEK293 TRPC4beta/mu-opioid (AID 2555;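 active = primary screen hit whose calcium fluorescence ratio, in both repeats, exceeds the weak agonist control mean by 3 SD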); details: DAMGO EC20, Fluo-4 calcium flux, at 10 µM; hits give high values
[5] = target: Short transient receptor potential channel 4 (Mus musculus) (UniProt Q9QUQ5); assay: inhibitors of mouse TRPC4 channel, confirmation, cell-based, Fluo4, HEK293 TRPC4beta/mu-opioid (AID 2636;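 active = calcium signal cut by more than 3 SD below the full-agonist control yet still positive, in both repeats and the earlier primary screen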); details: DAMGO, Fluo4 calcium flux, at 10 µM; hits give high values
[6] = target: Short transient receptor potential channel 4 (Mus musculus) (UniProt Q9QUQ5); assay: inhibitors of mouse TRPC4 channel, confirmation, cell-based, second round, Fluo4, HEK293 TRPC4beta/mu-opioid, 1 µM (AID 2637;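 active = calcium signal ratio cut to more than 3 SD under the fully stimulated control mean yet still positive, in both repeats and the primary screen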;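 as to inhibition: percent of integrated ratio relative to wells lacking test compound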); details: Fluo4 calcium flux, DAMGO, at 1 µM; hits give high values
[7] = target: Short transient receptor potential channel 4 (Mus musculus) (UniProt Q9QUQ5); assay: mouse TRPC4 channel activators, dose response, cell-based, HEK293 TRPC4/mu-opioid, Fluo-4 calcium (AID 434937;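 active = primary screen activator hit with a dose response curve and TRPC4 channel activation at any tested dose; inactive = no activation, no dose response, or not a primary hit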)
[8] = target: Short transient receptor potential channel 4 (Mus musculus) (UniProt Q9QUQ5); assay: TRPC4 positive allosteric modulators, dose response, cell-based, HEK293 TRPC4/mu-opioid, Fluo-4 calcium, EC20 DAMGO (AID 434941;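 active = earlier screen potentiator hit that boosts the TRPC4 ion channel at some dose, with a dose response; inactive = no potentiation, no dose response, or not a prior hit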;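 also: calcium entry triggered by an EC20 dose of DAMGO at the co-expressed mu-opioid receptor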)
[9] = target: Short transient receptor potential channel 4 (Mus musculus) (UniProt Q9QUQ5); assay: mouse TRPC4 channel inhibitors, dose response, cell-based, HEK293 TRPC4/mu-opioid, Fluo-4 calcium (AID 434942;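 active = primary screen inhibitor hit that blocks the TRPC4 channel at some tested dose, yielding a dose curve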)
[10] = target: Short transient receptor potential channel 6 (Mus musculus) (UniProt Q61143); assay: inhibition of mouse TRPC6 channel, confirmation, selectivity assay for TRPC4 inhibitor project, cell-based, HEK293, membrane potential dye, duplicate (AID 434948;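 active = active in primary screen and both duplicates, each dropping signal beyond three positive-control SD with fluorescence still positive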); details: HEK293 TRPC6, membrane potential dye fluorescence, at 10 µM, stimulated with maximal-effect acetylcholine; hits give high values
[11] = target: Short transient receptor potential channel 6 (Mus musculus) (UniProt Q61143); assay: activation of mouse TRPC6 channel, confirmation, selectivity assay for TRPC4 activator project, cell-based, HEK293, membrane potential dye, duplicate (AID 434950;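 active = membrane potential signal rise above negative control mean plus 3 SD in both duplicates, also active in the earlier TRPC4 screen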;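 as to activation: 0% = buffer only wells and 100% = acetylcholine maximal-effect wells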); details: HEK293 TRPC6, membrane potential fluorescence, at 10 µM; hits give high values
[12] = target: Short transient receptor potential channel 6 (Mus musculus) (UniProt Q61143); assay: TRPC6 potentiation by TRPC4 potentiator hits, confirmation, selectivity assay for TRPC4 potentiator project, HEK293 cells, membrane potential dye, duplicate (AID 434952); details: HEK293 TRPC6, membrane potential dye fluorescence, at 10 µM, maximal acetylcholine added after compound; hits give high values
[13] = target: Short transient receptor potential channel 4 (Mus musculus) (UniProt Q9QUQ5); assay: calcium flux activators in TRPC4/5HT1a cells, counter-screen for TRPC4 activator project, cell-based, second counter screen, HEK293 TRPC4/5HT1a, Fluo-4 (AID 434977;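 active = calcium signal rise above buffer-control mean plus 5 SD in both duplicates, and also a hit in the primary screen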;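 as to activation: plate controls were assay buffer for no effect and maximal serotonin response for full effect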); details: Fluo-4 calcium flux, at 10 µM; hits give high values
[14] = calcium flux inhibitors in TRPC4/5HT1a cells, confirmation, counter-screen for TRPC4 inhibitor project, cell-based, second counter screen, HEK293 TRPC4/5HT1a, Fluo-4 (AID 434978;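 active = primary screen active whose calcium signal fell more than 3 SD beyond the full-serotonin control mean in both duplicate plates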;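 as to outcome: serotonin given first at submaximal then at maximal dose after compound preincubation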); details: Fluo-4 calcium flux, at 10 µM, serotonin added to trigger calcium flux; hits give high values
[15] = system: TRPC4 (mouse), co-expressed with 5HT1a in HEK293; assay: calcium flux potentiators in TRPC4/5HT1a cells, confirmation, counter-screen for TRPC4 potentiator project, cell-based, second counter screen, HEK293 TRPC4/5HT1a, Fluo-4 (AID 434979;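 active = signal rise over 3 SD above mean of control wells given weak agonist, in both repeats and first screen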); details: Fluo-4 calcium flux, at 10 µM, serotonin added at its EC20 dose; hits give high values
[16] = calcium flux activation in mu-opioid HEK293 cells, confirmation, counter-screen for TRPC4 activator project, cell-based, HEK293 mu-opioid receptor line (AID 449723;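 active = hit in primary screen, with calcium signal over 5 SD above buffer well mean in both duplicates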;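 also: counter screen cells carry the mu-opioid receptor alone and lack TRPC4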); details: Fluo-4 calcium fluorescence, at 10 µM; hits give high values
[17] = calcium flux enhancement in mu-opioid HEK293 cells, confirmation, counter-screen for TRPC4 allosteric potentiator project, cell-based, HEK293 mu-opioid receptor line (AID 449724;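 active = calcium signal rise more than 3 SD above the low-dose agonist control mean, in both duplicate plates and the primary screen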); details: Fluo-4 calcium flux, at 10 µM, compound added before EC20 DAMGO stimulus; hits give high values

Short transient receptor potential channel 6 (Mus musculus), sequence (Q61143 whole entry, looked up): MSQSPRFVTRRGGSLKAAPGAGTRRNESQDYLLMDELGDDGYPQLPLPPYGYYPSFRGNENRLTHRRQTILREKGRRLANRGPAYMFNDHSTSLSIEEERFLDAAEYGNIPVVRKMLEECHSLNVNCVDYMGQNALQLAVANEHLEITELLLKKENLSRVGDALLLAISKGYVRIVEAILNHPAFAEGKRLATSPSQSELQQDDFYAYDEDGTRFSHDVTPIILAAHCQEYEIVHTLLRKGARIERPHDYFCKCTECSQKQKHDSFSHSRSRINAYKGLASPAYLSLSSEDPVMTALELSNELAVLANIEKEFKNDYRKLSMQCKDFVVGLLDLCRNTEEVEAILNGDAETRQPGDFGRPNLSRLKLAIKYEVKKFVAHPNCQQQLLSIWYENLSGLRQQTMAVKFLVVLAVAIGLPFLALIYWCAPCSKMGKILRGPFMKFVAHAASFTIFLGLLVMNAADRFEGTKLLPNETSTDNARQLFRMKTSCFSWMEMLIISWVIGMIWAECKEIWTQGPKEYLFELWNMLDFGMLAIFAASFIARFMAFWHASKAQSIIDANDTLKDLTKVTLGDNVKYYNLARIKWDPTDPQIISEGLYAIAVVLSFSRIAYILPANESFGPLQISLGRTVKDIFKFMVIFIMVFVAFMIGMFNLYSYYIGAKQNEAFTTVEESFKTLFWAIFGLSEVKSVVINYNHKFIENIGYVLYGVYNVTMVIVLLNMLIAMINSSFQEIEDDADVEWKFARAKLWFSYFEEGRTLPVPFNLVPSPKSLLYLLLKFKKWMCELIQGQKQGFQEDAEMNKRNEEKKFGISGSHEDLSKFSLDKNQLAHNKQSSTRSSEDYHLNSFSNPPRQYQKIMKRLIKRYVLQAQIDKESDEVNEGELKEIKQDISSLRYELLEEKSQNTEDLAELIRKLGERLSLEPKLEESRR
Short transient receptor potential channel 4 (Mus musculus), sequence (Q9QUQ5 whole entry, looked up): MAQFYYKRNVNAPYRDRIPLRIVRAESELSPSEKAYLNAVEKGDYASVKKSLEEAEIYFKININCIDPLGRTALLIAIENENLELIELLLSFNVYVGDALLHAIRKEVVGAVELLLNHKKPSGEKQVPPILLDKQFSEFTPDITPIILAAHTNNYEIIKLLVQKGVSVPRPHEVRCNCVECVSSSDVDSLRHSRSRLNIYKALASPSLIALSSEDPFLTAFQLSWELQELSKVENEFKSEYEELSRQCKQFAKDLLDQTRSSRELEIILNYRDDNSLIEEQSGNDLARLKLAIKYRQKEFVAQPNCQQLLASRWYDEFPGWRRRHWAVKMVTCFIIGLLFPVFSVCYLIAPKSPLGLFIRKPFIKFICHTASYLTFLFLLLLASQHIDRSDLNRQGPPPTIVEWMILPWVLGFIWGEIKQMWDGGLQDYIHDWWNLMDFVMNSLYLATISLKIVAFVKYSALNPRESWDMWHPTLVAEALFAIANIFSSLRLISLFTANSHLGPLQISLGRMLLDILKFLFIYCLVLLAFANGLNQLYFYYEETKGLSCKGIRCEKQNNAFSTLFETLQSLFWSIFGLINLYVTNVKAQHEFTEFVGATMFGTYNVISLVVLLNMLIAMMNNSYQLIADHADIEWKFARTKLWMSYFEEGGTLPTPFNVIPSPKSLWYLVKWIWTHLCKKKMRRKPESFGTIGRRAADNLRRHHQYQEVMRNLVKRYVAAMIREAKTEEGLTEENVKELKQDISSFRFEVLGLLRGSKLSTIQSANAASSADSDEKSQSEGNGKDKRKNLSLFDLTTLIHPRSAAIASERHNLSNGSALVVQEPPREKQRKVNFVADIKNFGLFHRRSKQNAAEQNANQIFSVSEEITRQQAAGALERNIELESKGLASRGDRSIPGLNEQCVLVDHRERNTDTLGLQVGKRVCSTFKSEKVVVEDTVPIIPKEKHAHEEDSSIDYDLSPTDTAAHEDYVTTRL

## Cn1ncc(C#N)c1/N=C/N(Cc1ccccc1)Cc1ccccc1
[1]
  outcome: inactive
[2]
  outcome: inactive
[3]
  outcome: inactive
[4]
  outcome: inactive
[5]
  outcome: inactive
[6]
  outcome: inactive
[7]
  outcome: inactive
[8]
  outcome: inactive
[9]
  outcome: inactive
[10]
  outcome: inactive
[11]
  outcome: inactive
[12]
  outcome: inactive
[13]
  outcome: inactive
[14]
  outcome: inactive
[15]
  outcome: inactive
[16]
  outcome: inactive
[17]
  outcome: inactive

## O=C(NCCc1ccccc1)c1cnc2ccccc2n1
[1]
  outcome: inactive
[2]
  outcome: inactive
[3]
  outcome: inactive
[4]
  potentiation: 19% (active)
[5]
  outcome: inactive
[6]
  outcome: inactive
[7]
  outcome: inactive
[8]
  outcome: inactive
[9]
  outcome: inactive
[10]
  outcome: inactive
[11]
  outcome: inactive
[12]
  outcome: inactive
[13]
  outcome: inactive
[14]
  outcome: inactive
[15]
  potentiation: 27.4% (active)
[16]
  outcome: inactive
[17]
  outcome: inactive

## O=C(Nc1cnn(C23CC4CC(CC(C4)C2)C3)c1)c1cnn2cccnc12
[1]
  outcome: inactive
[2]
  outcome: inactive
[3]
  potentiation: 27% (active)
[4]
  potentiation: 61% (active)
[5]
  outcome: inactive
[6]
  outcome: inactive
[7]
  outcome: inactive
[8]
  outcome: inactive
[9]
  outcome: inactive
[10]
  outcome: inactive
[11]
  outcome: inactive
[12]
  outcome: inactive
[13]
  outcome: inactive
[14]
  outcome: inactive
[15]
  potentiation: 71.9% (active)
[16]
  outcome: inactive
[17]
  outcome: inactive

## CCOC(=O)c1cnc(-n2nc(C)cc2C)nc1NC1CCCCC1
[1]
  outcome: inactive
[2]
  outcome: inactive
[3]
  outcome: inactive
[4]
  outcome: inactive
[5]
  outcome: inactive
[6]
  outcome: inactive
[7]
  outcome: inactive
[8]
  outcome: inactive
[9]
  outcome: inactive
[10]
  outcome: inactive
[11]
  outcome: inactive
[12]
  outcome: inactive
[13]
  outcome: inactive
[14]
  outcome: inactive
[15]
  potentiation: 26.3% (active)
[16]
  outcome: inactive
[17]
  outcome: inactive

## O=C(c1ccccc1F)N1CCN(c2ccc([N+](=O)[O-])c3cccnc23)CC1
[1]
  outcome: inactive
[2]
  outcome: inactive
[3]
  outcome: inactive
[4]
  potentiation: 18% (active)
[5]
  outcome: inactive
[6]
  outcome: inactive
[7]
  outcome: inactive
[8]
  outcome: inactive
[9]
  outcome: inactive
[10]
  outcome: inactive
[11]
  outcome: inactive
[12]
  outcome: inactive
[13]
  outcome: inactive
[14]
  outcome: inactive
[15]
  potentiation: 16.5% (active)
[16]
  outcome: inactive
[17]
  outcome: inactive

## c1coc(CN=C2NC(=NCc3ccco3)c3ccccc32)c1
[1]
  outcome: inactive
[2]
  outcome: inactive
[3]
  outcome: inactive
[4]
  outcome: inactive
[5]
  inhibition: 98% (active)
[6]
  inhibition: 49% (active)
[7]
  outcome: inactive
[8]
  outcome: inactive
[9]
  outcome: inactive
[10]
  inhibition: 47.5% (active)
[11]
  outcome: inactive
[12]
  outcome: inactive
[13]
  outcome: inactive
[14]
  inhibition: 35.3% (active)
[15]
  outcome: inactive
[16]
  outcome: inactive
[17]
  outcome: inactive

## CCOC(=O)CC(NC(=O)c1cc2cc(Cl)cc(Cl)c2oc1=O)c1cccc([N+](=O)[O-])c1 (configuration not stated)
[1]
  outcome: inactive
[2]
  outcome: inactive
[3]
  outcome: inactive
[4]
  potentiation: 35% (active)
[5]
  outcome: inactive
[6]
  outcome: inactive
[7]
  outcome: inactive
[8]
  outcome: inactive
[9]
  outcome: inactive
[10]
  outcome: inactive
[11]
  outcome: inactive
[12]
  outcome: inactive
[13]
  outcome: inactive
[14]
  outcome: inactive
[15]
  outcome: inactive
[16]
  outcome: inactive
[17]
  outcome: inactive

## Cc1ccc(NC(=O)CN(C)C(=O)CNC(=O)c2sc3ccccc3c2Cl)cc1
[1]
  outcome: inactive
[2]
  outcome: inactive
[3]
  outcome: inactive
[4]
  outcome: inactive
[5]
  outcome: inactive
[6]
  outcome: inactive
[7]
  outcome: inactive
[8]
  outcome: inactive
[9]
  outcome: inactive
[10]
  outcome: inactive
[11]
  outcome: inactive
[12]
  outcome: inactive
[13]
  outcome: inactive
[14]
  outcome: inactive
[15]
  potentiation: 29.5% (active)
[16]
  outcome: inactive
[17]
  outcome: inactive

## O=S(=O)(c1ccc(Cl)cc1Br)N1CCCCC1
[1]
  outcome: inactive
[2]
  outcome: inactive
[3]
  outcome: inactive
[4]
  outcome: inactive
[5]
  outcome: inactive
[6]
  outcome: inactive
[7]
  outcome: inactive
[8]
  outcome: inactive
[9]
  outcome: inactive
[10]
  outcome: inactive
[11]
  outcome: inactive
[12]
  outcome: inactive
[13]
  outcome: inactive
[14]
  outcome: inactive
[15]
  outcome: inactive
[16]
  outcome: inactive
[17]
  outcome: inactive

## Cc1ccc(Oc2ccccc2NC(=O)CSCC(=O)Nc2cc(C)on2)cc1
[1]
  outcome: inactive
[2]
  outcome: inactive
[3]
  outcome: inactive
[4]
  outcome: inactive
[5]
  inhibition: 62% (active)
[6]
  outcome: inactive
[7]
  outcome: inactive
[8]
  outcome: inactive
[9]
  outcome: inactive
[10]
  outcome: inactive
[11]
  outcome: inactive
[12]
  outcome: inactive
[13]
  outcome: inactive
[14]
  inhibition: 35.3% (active)
[15]
  outcome: inactive
[16]
  outcome: inactive
[17]
  outcome: inactive

## Clc1ccc(OCCCc2nc(-c3ccncc3)no2)c(Cl)c1
[1]
  outcome: inactive
[2]
  outcome: inactive
[3]
  outcome: inactive
[4]
  outcome: inactive
[5]
  inhibition: 91% (active)
[6]
  outcome: inactive
[7]
  outcome: inactive
[8]
  outcome: inactive
[9]
  outcome: inactive
[10]
  outcome: inactive
[11]
  outcome: inactive
[12]
  outcome: inactive
[13]
  outcome: inactive
[14]
  inhibition: 30.7% (active)
[15]
  outcome: inactive
[16]
  outcome: inactive
[17]
  outcome: inactive

## O=[N+]([O-])c1ccc(C[n+]2cccc(O)c2)cc1
[1]
  outcome: inactive
[2]
  outcome: inactive
[3]
  outcome: inactive
[4]
  outcome: inactive
[5]
  outcome: inactive
[6]
  outcome: inactive
[7]
  outcome: inactive
[8]
  outcome: inactive
[9]
  outcome: inactive
[10]
  outcome: inactive
[11]
  activation: 28.5% (active)
[12]
  outcome: inactive
[13]
  outcome: inactive
[14]
  outcome: inactive
[15]
  outcome: inactive
[16]
  outcome: inactive
[17]
  outcome: inactive

## O=[N+]([O-])c1ccc(N2CCN(CCOc3nonc3-c3ccccc3)CC2)c(Cl)c1
[1]
  outcome: inactive
[2]
  outcome: inactive
[3]
  potentiation: 10% (active)
[4]
  potentiation: 34% (active)
[5]
  outcome: inactive
[6]
  outcome: inactive
[7]
  outcome: inactive
[8]
  outcome: inactive
[9]
  outcome: inactive
[10]
  outcome: inactive
[11]
  outcome: inactive
[12]
  outcome: inactive
[13]
  outcome: inactive
[14]
  outcome: inactive
[15]
  potentiation: 20.3% (active)
[16]
  outcome: inactive
[17]
  outcome: inactive

## CCOc1cc(N(CC)CC)ccc1/C=C(/C#N)c1nc2ccccc2[nH]1
[1]
  outcome: inactive
[2]
  outcome: inactive
[3]
  outcome: inactive
[4]
  outcome: inactive
[5]
  outcome: inactive
[6]
  outcome: inactive
[7]
  outcome: inactive
[8]
  outcome: inactive
[9]
  outcome: inactive
[10]
  outcome: inactive
[11]
  activation: 86% (active)
[12]
  outcome: inactive
[13]
  activation: 16.9% (active)
[14]
  outcome: inactive
[15]
  outcome: inactive
[16]
  activation: 31.5% (active)
[17]
  outcome: inactive

## CCN(C(=O)c1cnc(NC(C)C)cc1C(F)(F)F)c1ccc(Cl)cc1Cl
[1]
  outcome: inactive
[2]
  outcome: inactive
[3]
  outcome: inactive
[4]
  outcome: inactive
[5]
  inhibition: 91% (active)
[6]
  outcome: inactive
[7]
  outcome: inactive
[8]
  outcome: inactive
[9]
  outcome: inactive
[10]
  outcome: inactive
[11]
  outcome: inactive
[12]
  outcome: inactive
[13]
  outcome: inactive
[14]
  inhibition: 44.8% (active)
[15]
  outcome: inactive
[16]
  outcome: inactive
[17]
  outcome: inactive

## CCN(CC)CCOCCOc1ccc(Cl)c2ccccc12
[1]
  outcome: inactive
[2]
  outcome: inactive
[3]
  outcome: inactive
[4]
  outcome: inactive
[5]
  outcome: inactive
[6]
  outcome: inactive
[7]
  outcome: inactive
[8]
  outcome: inactive
[9]
  outcome: inactive
[10]
  outcome: inactive
[11]
  outcome: inactive
[12]
  outcome: inactive
[13]
  outcome: inactive
[14]
  outcome: inactive
[15]
  potentiation: 11% (active)
[16]
  outcome: inactive
[17]
  outcome: inactive
